Results taken from PubChem BioAssay AID1159580 (chemical genetic matrix, 2015).
Screen size: about 5,500 compounds; about 2,000 (36%) were called active. About 18% were inconclusive and are not listed. Rule as the data show it: active = normalized growth mostly below about 0.91 (no sharp cut-off); inconclusive = no clear call, values can overlap the other calls; inactive = mostly above about 0.92. This is one part of the list.

Assay: chemical genetic growth profiling, strain panel (AID 1159580);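 also: tested at 20 µM; growth read once vehicle control cultures reached saturation at 30 °C; 1 = growth at the plate median or of vehicle wells; lower values mean less growth of the strain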
Details: growth OD

Measured: normalized growth

O[N+]1=CC=CCC1=S.On1ccccc1=S.[Zn]
active: S. cerevisiae deletion strains, locus YJR043C, strain POL32, hits give low values 0.0664 | S. cerevisiae deletion strains, locus YJR066W, strain TOR1, hits give low values 0.00186 | S. cerevisiae deletion strains, locus YJR075W, strain HOC1, hits give low values 0.0642 | S. cerevisiae deletion strains, locus YKL009W, strain mrt4, hits give low values 0.071 | S. cerevisiae deletion strains, locus YKL068W, hits give low values 0.0609 | S. cerevisiae deletion strains, locus YKL085W, strain MDH1 (second series), hits give low values 0.0543 | S. cerevisiae deletion strains, locus YKL085W, strain MDH1, hits give low values 0.0543 | S. cerevisiae deletion strains, locus YKL160W, strain elf1, hits give low values 0.07 | S. cerevisiae deletion strains, locus YKR001C, strain vps1, hits give low values 0.063 | S. cerevisiae deletion strains, locus YKR026C, strain gcn3, hits give low values 0.0676 | S. cerevisiae deletion strains, locus YKR091W, strain srl3, hits give low values 0.0611 | S. cerevisiae deletion strains, locus YLL001W, strain dnm1, hits give low values 0.059 | S. cerevisiae deletion strains, locus YLL026W, hits give low values 0.0586 | S. cerevisiae deletion strains, locus YLL041C, strain sdh2, hits give low values 0.0589 | S. cerevisiae deletion strains, locus YLR027C, strain aat2, hits give low values 0.0567 | S. cerevisiae deletion strains, locus YLR039C, strain RIC1, hits give low values 0.101 | S. cerevisiae deletion strains, locus YLR058C, strain SHM2, hits give low values 0.0528 | S. cerevisiae deletion strains, locus YLR102C, strain apc9, hits give low values 0.0619 | S. cerevisiae deletion strains, locus YLR113W, strain HOG1, hits give low values 0.14 | S. cerevisiae deletion strains, locus YLR221C, strain rsa3, hits give low values 0.0633 | S. cerevisiae deletion strains, locus YLR258W, strain gsy2, hits give low values 0.0677 | S. cerevisiae deletion strains, locus YLR262C, strain YPT6 (second series), hits give low values 0.0872 | S. cerevisiae deletion strains, locus YLR262C, strain YPT6, hits give low values 0.116 | S. cerevisiae deletion strains, locus YLR268W, strain sec22, hits give low values 0.0675 | S. cerevisiae deletion strains, locus YLR320W, strain mms22, hits give low values 0.0954 | S. cerevisiae deletion strains, locus YLR330W, strain CHS5, hits give low values 0.0529 | S. cerevisiae deletion strains, locus YLR342W, strain FKS1 (second series), hits give low values 0.0696 | S. cerevisiae deletion strains, locus YLR342W, strain FKS1, hits give low values 0.0672 | S. cerevisiae deletion strains, locus YLR357W, strain rsc2, hits give low values 0.128 | S. cerevisiae deletion strains, locus YLR370C, strain arc18, hits give low values 0.0633 | S. cerevisiae deletion strains, locus YLR371W, strain rom2, hits give low values 0.0617 | S. cerevisiae deletion strains, locus YLR384C, strain iki3, hits give low values 0.0637 | S. cerevisiae deletion strains, locus YLR418C, strain cdc73, hits give low values 0.0957 | S. cerevisiae deletion strains, locus YML016C, strain PPZ1, hits give low values 0.0508 | S. cerevisiae deletion strains, locus YML032C, strain rad52, hits give low values 0.0712 | S. cerevisiae deletion strains, locus YML120C, strain ndi1, hits give low values 0.0615 | S. cerevisiae deletion strains, locus YML124C, strain tub3, hits give low values 0.061 | S. cerevisiae deletion strains, locus YMR058W, strain fet3, hits give low values 0.0596 | S. cerevisiae deletion strains, locus YMR078C, strain ctf18, hits give low values 0.0748 | S. cerevisiae deletion strains, locus YMR125W, strain sto1, hits give low values 0.0764 | S. cerevisiae deletion strains, locus YMR129W, hits give low values 0.059 | S. cerevisiae deletion strains, locus YMR205C, strain PFK2, hits give low values 0.0932 | S. cerevisiae deletion strains, locus YMR223W, strain ubp8, hits give low values 0.0633 | S. cerevisiae deletion strains, locus YMR231W, strain pep5, hits give low values 0.0701 | S. cerevisiae deletion strains, locus YMR263W, strain SAP30, hits give low values 0.0599 | S. cerevisiae deletion strains, locus YMR307W, strain GAS1, hits give low values 0.132 | S. cerevisiae deletion strains, locus YNL067W, strain RPL9B, hits give low values 0.0487 | S. cerevisiae deletion strains, locus YNL071W, strain lat1, hits give low values 0.0631 | S. cerevisiae deletion strains, locus YNL128W, strain TEP1, hits give low values 0.0641 | S. cerevisiae deletion strains, locus YNL183C, strain NPR1, hits give low values 0.00323 | S. cerevisiae deletion strains, locus YNL209W, strain ssb2, hits give low values 0.0623 | S. cerevisiae deletion strains, locus YNL233W, strain BNI4, hits give low values 0.0571 | S. cerevisiae deletion strains, locus YNL248C, strain rpa49, hits give low values 0.0755 | S. cerevisiae deletion strains, locus YNL250W, strain rad50, hits give low values 0.0654 | S. cerevisiae deletion strains, locus YNL271C, strain bni1, hits give low values 0.074 | S. cerevisiae deletion strains, locus YNL298W, strain CLA4, hits give low values 0.0625 | S. cerevisiae deletion strains, locus YNL307C, strain MCK1, hits give low values 0.0674 | S. cerevisiae deletion strains, locus YNL322C, strain KRE1 (second series), hits give low values 0.0696 | S. cerevisiae deletion strains, locus YNR049C, strain mso1, hits give low values 0.0598 | S. cerevisiae deletion strains, locus YNR052C, strain pop2, hits give low values 0.0619 | S. cerevisiae deletion strains, locus YOL147C, strain pex11, hits give low values 0.0583 | S. cerevisiae deletion strains, locus YOR001W, strain rrp6, hits give low values 0.0748 | S. cerevisiae deletion strains, locus YOR061W, strain CKA2, hits give low values 0.049 | S. cerevisiae deletion strains, locus YOR069W, strain VPS5, hits give low values 0.0493 | S. cerevisiae deletion strains, locus YOR070C, strain gyp1, hits give low values 0.064 | S. cerevisiae deletion strains, locus YOR080W, strain dia2, hits give low values 0.0707 | S. cerevisiae deletion strains, locus YOR083W, strain WHI5, hits give low values 0.0734 | S. cerevisiae deletion strains, locus YOR106W, strain vam3, hits give low values 0.0661 | S. cerevisiae deletion strains, locus YOR136W, strain idh2, hits give low values 0.0716 | S. cerevisiae deletion strains, locus YOR144C, strain elg1, hits give low values 0.0584 | S. cerevisiae deletion strains, locus YOR184W, strain ser1, hits give low values 0.0698 | S. cerevisiae deletion strains, locus YOR231W, strain MKK1, hits give low values 0.116 | S. cerevisiae deletion strains, locus YOR265W, strain rbl2, hits give low values 0.064 | S. cerevisiae deletion strains, locus YOR270C, strain vph1, hits give low values 0.0915 | S. cerevisiae deletion strains, locus YOR290C, strain snf2, hits give low values 0.0656 | S. cerevisiae deletion strains, locus YOR316C, strain cot1, hits give low values 0.0596 | S. cerevisiae deletion strains, locus YPL051W, strain arl3, hits give low values 0.0708 | S. cerevisiae deletion strains, locus YPL055C, strain LGE1, hits give low values 0.0796 | S. cerevisiae deletion strains, locus YPL078C, strain atp4, hits give low values 0.07 | S. cerevisiae deletion strains, locus YPL106C, strain sse1, hits give low values 0.109 | S. cerevisiae deletion strains, locus YPL240C, strain hsp82, hits give low values 0.0591 | S. cerevisiae deletion strains, locus YPL256C, strain CLN2, hits give low values 0.114 | S. cerevisiae deletion strains, locus YPR119W, strain clb2, hits give low values 0.0639 | S. cerevisiae deletion strains, locus YPR141C, strain kar3, hits give low values 0.0689 | S. cerevisiae deletion strains, locus YPR163C, strain tif3, hits give low values 0.0727 | S. cerevisiae deletion strains, locus YPR167C, strain met16, hits give low values 0.0637 | S. cerevisiae deletion strains, strain wtn01, hits give low values 0.0638 | S. cerevisiae strains, strain wild type, hits give low values 0.0514
